33 molecules from ChEMBL document CHEMBL1961873, “Compounds: GSK PKIS; Assays: Nanosyn kinase panel” (2012) can be followed below.

In general, inhibition refers to the change of the read-out against control, counted positive when it falls.

The target in one experiment is Tyrosine-protein kinase Lyn (Homo sapiens) (UniProt P07948). Conditions: at 1 µM.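 Also: kinase tested as its LYN B splice variant, values given as mean percent inhibition.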
Sequence of Tyrosine-protein kinase Lyn (Homo sapiens) (P07948 2-512 limits assumed): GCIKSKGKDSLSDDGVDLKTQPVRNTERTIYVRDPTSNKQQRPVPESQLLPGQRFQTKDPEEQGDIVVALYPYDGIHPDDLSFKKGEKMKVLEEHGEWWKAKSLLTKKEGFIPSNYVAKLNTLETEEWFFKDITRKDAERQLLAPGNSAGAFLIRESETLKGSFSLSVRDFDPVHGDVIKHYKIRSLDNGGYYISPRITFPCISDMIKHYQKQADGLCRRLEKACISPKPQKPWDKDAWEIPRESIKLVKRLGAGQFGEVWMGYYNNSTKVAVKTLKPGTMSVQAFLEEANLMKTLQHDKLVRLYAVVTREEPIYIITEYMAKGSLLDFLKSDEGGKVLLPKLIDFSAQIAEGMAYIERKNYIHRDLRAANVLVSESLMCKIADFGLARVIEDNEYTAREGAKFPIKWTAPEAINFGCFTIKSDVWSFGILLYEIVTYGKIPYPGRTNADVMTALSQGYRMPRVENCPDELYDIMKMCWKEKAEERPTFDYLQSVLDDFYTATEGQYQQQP
Regarding `CCn1cc(-c2ccnc3[nH]ccc23)c(-c2cccc(NC(=O)Nc3ccc(OCc4ccccc4)cc3)c2)n1`, the inhibition amounted to 13.6%.
The same measure, in the same setting: with `Cc1cccc(Nc2ncc(-c3ccccc3)o2)c1` the figure was 7.24%.
On the same count and under the same terms, then `Nc1nc(-c2ccc(F)cc2)c(-c2ccc3ncccc3n2)s1`, with 33%; and `FC(F)(F)c1cccc(-c2nn3ncccc3c2-c2ccnc(Nc3ccc4c(c3)OCCO4)n2)c1`, with 33.9%; and `CNC(=O)c1cncc(/C=C/c2ccccc2Cl)c1`, with 8.12%.
For the molecule `O=C(O[C@H]1CN[C@H](C#Cc2cc3ncnc(Nc4ccc(Cc5ccccc5)cc4)c3s2)C1)N1CCOCC1`, the inhibition amounted to 3.75%.
On the same count and under the same terms, then `COc1ccc(-c2nn3ncccc3c2-c2ccnc(Nc3ccc4c(c3)OCCO4)n2)cc1`, with 55.4%.
On the same count and under the same terms, then `CCNC(=O)O[C@H]1CN[C@H](C#Cc2cc3ncnc(Nc4ccc(OCc5cccc(F)c5)c(Cl)c4)c3s2)C1`, with 1.7%.
Same read-out and setting: with `COc1ccc(-c2oc3ncnc(N)c3c2-c2ccc(NC(=O)Nc3cc(C(F)(F)F)ccc3F)cc2)cc1` the figure was 93.2%; with `CCn1c(-c2nonc2N)nc2cnc(Oc3cccc(NC(=O)c4ccc(N(C)C)cc4)c3)cc21`, 1.31%.
For the molecule `CCn1c(-c2nonc2N)nc2c(C#CC(C)(C)O)nc(OC[C@H](N)c3ccccc3)cc21`, the inhibition was found to be 4.2%.
On to `Fc1ccc(-c2nn3ncccc3c2-c2ccnc(Nc3ccc4c(c3)OCCO4)n2)cc1`, for which the inhibition was 72.7%.
Still for that read-out and setting: with `COc1cccc(-c2c[nH]c3c(N/N=C/c4ccncc4)ncnc23)c1` the figure was 81.8%; with `O=C(Nc1n[nH]c2cc(-c3ccc(F)cc3)ccc12)C1CC1`, 3.43%.
The same measure, in the same setting: then `Clc1ccc(-c2nn3ncccc3c2-c2ccnc(Nc3ccccc3)n2)cc1`, with 35.4%.
`c1ccc(COc2ccc(Nc3ncnc4ccc(-c5ccco5)cc34)cc2)cc1`: the inhibition was 1.94%.
On the same count and under the same terms, with `N#Cc1c(NC(=O)c2ccc(F)cc2)sc2c1CCCC2` the figure was 2.84%; with `COc1cc(/C=N/Nc2ncnc3[nH]ncc23)ccc1O`, 59.6%.
Still for that read-out and setting: then `Nc1nc(-c2cccc(Cl)c2)c(-c2ccc3ncccc3n2)s1`, with 13.2%.
Regarding `COc1cc2ncn(-c3cc(OCc4ccccc4C(F)(F)F)c(C(=O)N(C)C)s3)c2cc1OC`, the inhibition turned out to be 8.58%.
As to `COC(=O)Nc1nc2ccc(S(=O)(=O)c3ccc(NC(=O)Nc4cc(C(F)(F)F)ccc4F)cc3)cc2[nH]1`, the inhibition is 3.05%.
As for `COc1ccc(-c2cc3c(N)ncnc3o2)cc1`, the inhibition is 3.28%.
As for `COc1cc(N2CCN(C(C)C)CC2)ccc1Nc1nc(Nc2ccc(F)cc2C(N)=O)c2cc[nH]c2n1`, the inhibition turned out to be 1.29%.
Same read-out and setting: with `CC1=C(C(=O)Nc2cc(Cl)c3[nH]ncc3c2)C(c2ccc(C(F)(F)F)cc2)CC(=O)N1` (stereo unspecified) the figure was 9.12%; with `CC(=O)NCc1cccc(C#Cc2cncnc2Nc2ccc(OCc3cccc(F)c3)c(Cl)c2)c1`, -1.18%.
Still for that read-out and setting: with `CCn1c(-c2nonc2N)nc2c(C#CC(C)(C)O)ncc(OC3CCNCC3)c21` the figure was 2.89%; with `NS(=O)(=O)c1ccc(Nc2ncc(-c3ccccc3)o2)cc1`, 9.48%; with `CCCN(CCS(C)(=O)=O)Cc1ccc(-c2ccc3ncnc(Nc4ccc(OCc5cccc(F)c5)c(Cl)c4)c3c2)o1`, 6.38%.
Consider `CN1CCC(n2cnc(-c3ccc(F)cc3)c2-c2ccnc(Nc3ccccc3)n2)CC1`, for which the inhibition came to 13.9%.
On the same count and under the same terms, then `COc1ccc(CNC(=O)c2ccc(-c3cc(-c4nnc(C)o4)ccc3C)cc2)cc1`, with 7.12%; and `COc1cc(Nc2nccc(Nc3ccc4c(C)n[nH]c4c3)n2)cc(OC)c1OC`, with 85.6%; and `CN1CCC(n2cnc(-c3ccc(F)cc3)c2-c2ccnc(N)n2)CC1`, with 6.85%.
On the same count and under the same terms, with `COc1ccc2c(-c3ccnc(Nc4cccc(OC(F)(F)F)c4)n3)cnn2n1` the figure was 7.1%.

Another experiment addresses T1, Tyrosine-protein kinase Mer (Homo sapiens) (UniProt Q12866).
T1 sequence (whole entry): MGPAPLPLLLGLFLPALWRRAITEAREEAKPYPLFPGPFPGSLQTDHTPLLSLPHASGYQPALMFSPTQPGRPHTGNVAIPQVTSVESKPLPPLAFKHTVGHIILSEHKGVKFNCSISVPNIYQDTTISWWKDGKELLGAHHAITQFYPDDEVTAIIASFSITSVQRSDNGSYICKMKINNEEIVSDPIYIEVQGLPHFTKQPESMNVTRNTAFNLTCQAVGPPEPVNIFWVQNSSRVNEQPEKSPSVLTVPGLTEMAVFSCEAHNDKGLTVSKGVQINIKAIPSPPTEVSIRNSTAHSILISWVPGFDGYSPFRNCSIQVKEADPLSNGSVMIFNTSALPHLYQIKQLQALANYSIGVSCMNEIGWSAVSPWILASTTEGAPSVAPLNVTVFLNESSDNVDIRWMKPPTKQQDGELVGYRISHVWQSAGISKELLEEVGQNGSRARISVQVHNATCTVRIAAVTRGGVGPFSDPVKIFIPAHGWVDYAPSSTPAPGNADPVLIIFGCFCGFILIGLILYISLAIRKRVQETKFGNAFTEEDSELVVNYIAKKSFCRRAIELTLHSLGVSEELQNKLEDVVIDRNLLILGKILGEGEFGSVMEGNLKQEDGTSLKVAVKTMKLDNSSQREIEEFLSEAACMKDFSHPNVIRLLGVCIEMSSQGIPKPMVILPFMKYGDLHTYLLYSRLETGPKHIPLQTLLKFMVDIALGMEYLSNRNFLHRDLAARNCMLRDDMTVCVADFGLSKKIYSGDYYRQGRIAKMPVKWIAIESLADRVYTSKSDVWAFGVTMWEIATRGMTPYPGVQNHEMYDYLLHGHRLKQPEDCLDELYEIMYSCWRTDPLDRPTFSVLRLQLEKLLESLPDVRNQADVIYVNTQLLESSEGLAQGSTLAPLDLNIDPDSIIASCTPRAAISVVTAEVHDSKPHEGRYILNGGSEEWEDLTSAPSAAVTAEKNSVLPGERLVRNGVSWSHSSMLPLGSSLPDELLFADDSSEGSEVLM
The conditions noted are these: at 0.1 µM.
As for `CCn1cc(-c2ccnc3[nH]ccc23)c(-c2cccc(NC(=O)Nc3ccc(OCc4ccccc4)cc3)c2)n1`, the inhibition stood at 0.66%.
On the same count and under the same terms, then `Cc1cccc(Nc2ncc(-c3ccccc3)o2)c1`, with 3.9%; and `Nc1nc(-c2ccc(F)cc2)c(-c2ccc3ncccc3n2)s1`, with 2.57%; and `FC(F)(F)c1cccc(-c2nn3ncccc3c2-c2ccnc(Nc3ccc4c(c3)OCCO4)n2)c1`, with 4.3%.
The same measure, in the same setting: then `CNC(=O)c1cncc(/C=C/c2ccccc2Cl)c1`, with 3.56%.
For the molecule `O=C(O[C@H]1CN[C@H](C#Cc2cc3ncnc(Nc4ccc(Cc5ccccc5)cc4)c3s2)C1)N1CCOCC1`, the inhibition was -0.63%.
Regarding `COc1ccc(-c2nn3ncccc3c2-c2ccnc(Nc3ccc4c(c3)OCCO4)n2)cc1`, the inhibition is -0.06%.
`CCNC(=O)O[C@H]1CN[C@H](C#Cc2cc3ncnc(Nc4ccc(OCc5cccc(F)c5)c(Cl)c4)c3s2)C1`: the inhibition is 0.26%.
Take `COc1ccc(-c2oc3ncnc(N)c3c2-c2ccc(NC(=O)Nc3cc(C(F)(F)F)ccc3F)cc2)cc1`: the inhibition was determined as 11.7%.
Take `CCn1c(-c2nonc2N)nc2cnc(Oc3cccc(NC(=O)c4ccc(N(C)C)cc4)c3)cc21`: the inhibition is 0.23%.
On the same count and under the same terms, then `CCn1c(-c2nonc2N)nc2c(C#CC(C)(C)O)nc(OC[C@H](N)c3ccccc3)cc21`, with 5.78%; and `Fc1ccc(-c2nn3ncccc3c2-c2ccnc(Nc3ccc4c(c3)OCCO4)n2)cc1`, with 5.86%.
As for `COc1cccc(-c2c[nH]c3c(N/N=C/c4ccncc4)ncnc23)c1`, the inhibition came out at 2.09%.
The same measure, in the same setting: then `O=C(Nc1n[nH]c2cc(-c3ccc(F)cc3)ccc12)C1CC1`, with 2.14%.
For `Clc1ccc(-c2nn3ncccc3c2-c2ccnc(Nc3ccccc3)n2)cc1`, the inhibition stood at 0.11%.
Same read-out and setting: with `c1ccc(COc2ccc(Nc3ncnc4ccc(-c5ccco5)cc34)cc2)cc1` the figure was 1.57%.
On the same count and under the same terms, with `N#Cc1c(NC(=O)c2ccc(F)cc2)sc2c1CCCC2` the figure was -0.51%.
The same measure, in the same setting: then `COc1cc(/C=N/Nc2ncnc3[nH]ncc23)ccc1O`, with 1.2%; and `Nc1nc(-c2cccc(Cl)c2)c(-c2ccc3ncccc3n2)s1`, with 2.09%; and `COc1cc2ncn(-c3cc(OCc4ccccc4C(F)(F)F)c(C(=O)N(C)C)s3)c2cc1OC`, with 1.59%.
For the molecule `COC(=O)Nc1nc2ccc(S(=O)(=O)c3ccc(NC(=O)Nc4cc(C(F)(F)F)ccc4F)cc3)cc2[nH]1`, the inhibition was found to be 0.88%.
For `COc1ccc(-c2cc3c(N)ncnc3o2)cc1`, the inhibition stood at 0.56%.
For `COc1cc(N2CCN(C(C)C)CC2)ccc1Nc1nc(Nc2ccc(F)cc2C(N)=O)c2cc[nH]c2n1`, the inhibition is 4.46%.
`CC1=C(C(=O)Nc2cc(Cl)c3[nH]ncc3c2)C(c2ccc(C(F)(F)F)cc2)CC(=O)N1` (stereo unspecified): the inhibition was 1.72%.
For the molecule `CC(=O)NCc1cccc(C#Cc2cncnc2Nc2ccc(OCc3cccc(F)c3)c(Cl)c2)c1`, the inhibition came out at 0.61%.
Same read-out and setting: with `CCn1c(-c2nonc2N)nc2c(C#CC(C)(C)O)ncc(OC3CCNCC3)c21` the figure was 3.67%; with `NS(=O)(=O)c1ccc(Nc2ncc(-c3ccccc3)o2)cc1`, 2.4%; with `CCCN(CCS(C)(=O)=O)Cc1ccc(-c2ccc3ncnc(Nc4ccc(OCc5cccc(F)c5)c(Cl)c4)c3c2)o1`, 4.13%.
As for `CN1CCC(n2cnc(-c3ccc(F)cc3)c2-c2ccnc(Nc3ccccc3)n2)CC1`, the inhibition came out at 0.46%.
Still for that read-out and setting: then `COc1ccc(CNC(=O)c2ccc(-c3cc(-c4nnc(C)o4)ccc3C)cc2)cc1`, with 3.37%.
Turning to `COc1cc(Nc2nccc(Nc3ccc4c(C)n[nH]c4c3)n2)cc(OC)c1OC`, the inhibition is 3.5%.
Same read-out and setting: with `CN1CCC(n2cnc(-c3ccc(F)cc3)c2-c2ccnc(N)n2)CC1` the figure was 0.51%.
As to `COc1ccc2c(-c3ccnc(Nc4cccc(OC(F)(F)F)c4)n3)cnn2n1`, the inhibition came out at 1.44%.
